Measurements published in the supplement of paper PMC8728848.
This is one part of a sample in which the strongest signals are shown more often than they occur.

Key:
Assay in all cases: glycan array binding signal (z-score within array); higher = stronger binding
Conditions in all cases: glycan notation: IUPAC condensed, linker removed
[1] = molecular target: GlcNAc(a1-4)Gal(b1-4)GlcNAc(b1-3)Gal(b1-4)[Fuc(a1-3)]GlcNAc(b1-3)Gal(b1-4)[Fuc(a1-3)]GlcNAc
Method in brief: (§1)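 Glycan array data came from 3228 arrays in the Consortium for Functional Glycomics database, and only arrays with an available protein sequence were kept. Glycan names were put into IUPAC-condensed notation, and columns mapping to the same glycan were averaged. The binding signal is a within-array Z-score, averaged across arrays of one protein sequence run at different concentrations or buffers and across linkers. A negative Z-score can be read as non-binding.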

[2] = molecular target: GlcNAc(b1-2)[GlcNAc(b1-6)]Man(a1-6)[GlcNAc(b1-2)Man(a1-3)]Man(b1-4)GlcNAc(b1-4)GlcNAc
Method in brief: as §1

[3] = molecular target: GlcNAc(b1-3)Gal(b1-3)GalNAc
Method in brief: as §1

[4] = molecular target: GlcNAc(b1-3)Gal(b1-4)GlcNAc(b1-3)Gal(b1-4)GlcNAc(b1-3)Gal(b1-4)GlcNAc(b1-2)Man(a1-3)[GlcNAc(b1-3)Gal(b1-4)GlcNAc(b1-3)Gal(b1-4)GlcNAc(b1-3)Gal(b1-4)GlcNAc(b1-2)Man(a1-6)]Man(b1-4)GlcNAc(b1-4)GlcNAc
Method in brief: as §1

[5] = molecular target: GlcNAc(b1-3)Gal(b1-4)GlcNAc(b1-3)Gal(b1-4)GlcNAc(b1-3)Gal(b1-4)GlcNAc(b1-2)[GlcNAc(b1-3)Gal(b1-4)GlcNAc(b1-3)Gal(b1-4)GlcNAc(b1-3)Gal(b1-4)GlcNAc(b1-6)]Man(a1-6)[GlcNAc(b1-3)Gal(b1-4)GlcNAc(b1-3)Gal(b1-4)GlcNAc(b1-3)Gal(b1-4)GlcNAc(b1-2)Man(a1-3)]Man(b1-4)GlcNAc(b1-4)[Fuc(a1-6)]GlcNAc
Method in brief: as §1

GlcNAc(b1-3)Man = molecular target: GlcNAc(b1-3)Man
Method in brief: as §1

GlcNAc(b1-4)GlcNAc = molecular target: GlcNAc(b1-4)GlcNAc
Method in brief: as §1

[6] = molecular target: Kdn(a2-3)Gal(b1-4)[Fuc(a1-3)]GlcNAc
Method in brief: as §1

[7] = molecular target: Man(a1-3)[Man(a1-6)]Man(a1-6)[Man(a1-3)]Man(b1-4)GlcNAc(b1-4)GlcNAc
Method in brief: as §1

[8] = molecular target: Neu5Ac(a2-3)Gal(b1-4)GlcNAc(b1-3)Gal(b1-4)GlcNAc
Method in brief: as §1

[9] = molecular target: Neu5Ac(a2-3)Gal(b1-4)GlcNAc(b1-3)Gal(b1-4)GlcNAc(b1-6)[Gal(b1-3)]GalNAc
Method in brief: as §1

[10] = molecular target: Neu5Ac(a2-6)Gal(b1-4)GlcNAc(b1-2)[Neu5Ac(a2-6)Gal(b1-4)GlcNAc(b1-4)]Man(a1-3)[GlcNAc(b1-4)][Neu5Ac(a2-6)Gal(b1-4)GlcNAc(b1-2)[Neu5Ac(a2-6)Gal(b1-4)GlcNAc(b1-6)]Man(a1-6)]Man(b1-4)GlcNAc(b1-4)GlcNAc
Method in brief: as §1

[11] = molecular target: Neu5Ac(a2-6)Gal(b1-4)GlcNAc(b1-3)Gal(b1-4)GlcNAc(b1-3)[Neu5Ac(a2-6)Gal(b1-4)GlcNAc(b1-3)Gal(b1-4)GlcNAc(b1-6)]GalNAc
Method in brief: as §1

[12] = molecular target: Neu5Ac(a2-6)Gal(b1-4)GlcNAc(b1-6)GalNAc
Method in brief: as §1

[13] = molecular target: Neu5Ac(a2-6)Gal(b1-4)GlcNAc6S
Method in brief: as §1

[14] = molecular target: Neu5Ac(a2-8)Neu5Ac(a2-8)Neu5Ac(a2-3)[GalNAc(b1-4)]Gal(b1-4)Glc
Method in brief: as §1

[15] = molecular target: Neu5Ac(a2-8)Neu5Ac(a2-8)Neu5Ac(a2-8)Neu5Ac(a2-3)[GalNAc(b1-4)]Gal(b1-4)Glc
Method in brief: as §1

[16] = molecular target: Neu5Ac(a2-8)Neu5Gc(a2-3)Gal(b1-4)GlcNAc
Method in brief: as §1

B1: PX14351B-bth-512-36-512 (Bacteroides thetaiotaomicron) (protein)
chain: ASETQQWKTLEDTRSALMGVYGLTRAALADNNTHWICGDLRKGDFTVYKRSDLQAVSDNELNKPYDLLKKVSNWRRFYAVINAASVFMEKAPRTVELDRSYSEQNLKYDIAQVRALRAFAYFYMVRIWGDVPLVTYSYDNGTFPSMPRTDAQTVLSYAKAELLTAIEDLPYQYGTQTNLYYGSYGAQWQGKLFNKLSAYSVLAHICAWQGNYAEAETYSAFIIDHASEINAKYTSIADLTSETGLFYSNASVKGSRILGFNFAHNDNEATQSGHLEQLTLAYPLVQKSYPEIYISKDSLFSIFTNFDDLRFGIIDTIKYSSYYVQNLNEETPVFSKIKIIQDGSAKDNDFGVFGSSIVFTRLEDITLLRAEALCALNRSTEAVSYLNMIRTNRGLREVSFKKDFGNNRESLIAEIFEERRRELMGEGWRWYDLVRRQKLMKDNEAFLRLISSGGIYWPVSEDIITANSQIEQNEFWK
- glycan array binding signal (z-score) [1]: -0.049
- glycan array binding signal (z-score) [2]: -0.115
- glycan array binding signal (z-score) [3]: -0.128
- glycan array binding signal (z-score) [4]: -0.068
- glycan array binding signal (z-score) [5]: 0.033
- glycan array binding signal (z-score) (GlcNAc(b1-3)Man): -0.006
- glycan array binding signal (z-score) (GlcNAc(b1-4)GlcNAc): -0.165
- glycan array binding signal (z-score) [6]: -0.287
- glycan array binding signal (z-score) [7]: -0.271
- glycan array binding signal (z-score) [8]: -0.265
- glycan array binding signal (z-score) [9]: 0.652
- glycan array binding signal (z-score) [10]: 0.217
- glycan array binding signal (z-score) [11]: -0.33
- glycan array binding signal (z-score) [12]: 0.191
- glycan array binding signal (z-score) [13]: -0.355
- glycan array binding signal (z-score) [14]: -0.362
- glycan array binding signal (z-score) [15]: 1.91
- glycan array binding signal (z-score) [16]: 4.31
